The values below come from article PMC3218832.

Targets include RELARELA (p65 homodimer) (Homo sapiens, UniProt Q04206 1-307); p50p50 homodimer (Homo sapiens, UniProt P19838 7-356); RELB subunit;p50 subunit (Homo sapiens;Homo sapiens, UniProt Q01201;P19838 120-401;7-356).
Holding throughout (test): protein binding microarray; high values mean tight binding
Holding throughout (settings): dsDNA, one strand shown

The target in the next assay is T1, p52p52 homodimer (Homo sapiens, UniProt Q00653 4-332).
T1 sequence: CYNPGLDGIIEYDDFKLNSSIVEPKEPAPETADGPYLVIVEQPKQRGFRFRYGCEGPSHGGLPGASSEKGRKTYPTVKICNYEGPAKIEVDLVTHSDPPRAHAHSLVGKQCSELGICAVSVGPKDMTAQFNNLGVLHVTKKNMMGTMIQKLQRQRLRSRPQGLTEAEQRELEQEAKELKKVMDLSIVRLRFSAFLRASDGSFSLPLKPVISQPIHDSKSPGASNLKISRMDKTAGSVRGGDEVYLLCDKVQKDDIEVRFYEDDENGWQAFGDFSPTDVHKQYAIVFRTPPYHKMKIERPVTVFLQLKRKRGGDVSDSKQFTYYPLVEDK

Assay [1] addresses RELA (p65) subunit of heterodimer;p50 subunit (Homo sapiens;Homo sapiens, UniProt Q04206;P19838 1-307;7-356).
Assay [2] deals with RELA (p65) subunit of heterodimer;p52 subunit (Homo sapiens;Homo sapiens, UniProt Q04206;Q00653 1-307;4-332).
In another assay the target is T2, RELB subunit;p52 subunit (Homo sapiens;Homo sapiens, UniProt Q01201;Q00653 120-401;4-332).
T2 sequence 1: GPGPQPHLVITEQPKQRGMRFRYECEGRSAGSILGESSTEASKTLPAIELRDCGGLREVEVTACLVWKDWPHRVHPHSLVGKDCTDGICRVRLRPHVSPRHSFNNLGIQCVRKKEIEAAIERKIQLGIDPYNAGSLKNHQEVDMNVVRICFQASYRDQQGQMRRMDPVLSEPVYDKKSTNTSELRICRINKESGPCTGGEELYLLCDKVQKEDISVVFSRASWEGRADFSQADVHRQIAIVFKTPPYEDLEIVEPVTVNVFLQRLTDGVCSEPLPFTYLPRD
T2 sequence 2: T1 sequence

Assay [3] concerns the target C-Rel subunit;p50 subunit (Homo sapiens;Homo sapiens, UniProt Q04864;P19838 1-285;7-356).
The target of assay [4] is T3, C-Rel subunit;p52 subunit (Homo sapiens;Homo sapiens, UniProt Q04864;Q00653 1-285;4-332).
T3 sequence 1: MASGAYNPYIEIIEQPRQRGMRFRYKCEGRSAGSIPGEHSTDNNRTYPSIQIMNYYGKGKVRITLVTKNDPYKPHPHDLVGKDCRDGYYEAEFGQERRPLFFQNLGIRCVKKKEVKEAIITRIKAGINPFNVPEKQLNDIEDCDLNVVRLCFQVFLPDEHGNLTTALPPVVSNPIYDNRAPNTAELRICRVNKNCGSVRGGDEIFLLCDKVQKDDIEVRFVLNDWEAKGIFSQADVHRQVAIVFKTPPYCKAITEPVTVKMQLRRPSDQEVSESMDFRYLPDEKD
T3 sequence 2: T1 sequence

Sequence of p50p50 homodimer (P19838 7-356): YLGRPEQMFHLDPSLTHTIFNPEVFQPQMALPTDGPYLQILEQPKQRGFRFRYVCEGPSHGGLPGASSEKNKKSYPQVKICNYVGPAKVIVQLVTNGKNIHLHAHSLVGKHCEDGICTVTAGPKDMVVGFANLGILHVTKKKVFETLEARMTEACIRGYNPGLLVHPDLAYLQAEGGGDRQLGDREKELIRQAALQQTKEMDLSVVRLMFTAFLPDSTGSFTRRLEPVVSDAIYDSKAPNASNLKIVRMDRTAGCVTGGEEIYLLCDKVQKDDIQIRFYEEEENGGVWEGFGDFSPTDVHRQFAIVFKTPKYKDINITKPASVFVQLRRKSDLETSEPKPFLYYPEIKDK
Sequence of RELA (p65) subunit of heterodimer;p50 subunit (Q04206 1-307, chain 1 of 2): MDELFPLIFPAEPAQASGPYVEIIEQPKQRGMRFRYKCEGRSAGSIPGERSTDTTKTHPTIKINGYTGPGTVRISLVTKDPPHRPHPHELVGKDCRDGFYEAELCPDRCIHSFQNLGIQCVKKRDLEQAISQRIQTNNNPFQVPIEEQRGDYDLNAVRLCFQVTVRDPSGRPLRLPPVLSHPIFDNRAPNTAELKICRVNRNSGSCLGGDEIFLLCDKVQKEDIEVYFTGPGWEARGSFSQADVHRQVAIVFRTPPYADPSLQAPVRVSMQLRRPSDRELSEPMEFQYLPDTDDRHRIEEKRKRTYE
Sequence of RELA (p65) subunit of heterodimer;p50 subunit (P19838 7-356, chain 2 of 2): as the sequence (P19838 7-356) above
Sequence of RELARELA (p65 homodimer) (Q04206 1-307): as the sequence (Q04206 1-307, chain 1 of 2) above

For AGGAAGCCCCC, the binding signal with RELARELA (p65 homodimer) was determined as 0.317 z-score; with p50p50 homodimer, 1.14 z-score; with p52p52 homodimer, 1.3 z-score; in assay [1] it was 1.61 z-score; in assay [2], 1.31 z-score; with RELB subunit;p50 subunit, 1.03 z-score. Also, the binding signal came to 1.07 z-score with RELB subunit;p52 subunit, 1.09 z-score in assay [3] and 1.7 z-score in assay [4].

As for GGAATACTCCC, the binding signal with RELARELA (p65 homodimer) is 0.714 z-score; with p50p50 homodimer, 0.226 z-score; with p52p52 homodimer, -0.025 z-score; in assay [1] it was 0.507 z-score; in assay [2], 0.124 z-score; with RELB subunit;p50 subunit, 0.0318 z-score. The binding signal was -0.125 z-score with RELB subunit;p52 subunit, 0.28 z-score in assay [3] and 0.199 z-score in [4].

As to GGAAGCTTCCT, the binding signal is 0.818 z-score with RELARELA (p65 homodimer); -1.04 z-score in the assay with p50p50 homodimer; -0.619 z-score with p52p52 homodimer; -0.33 z-score in assay [1]; -0.759 z-score in [2]; -1.01 z-score with RELB subunit;p50 subunit. In addition, the binding signal with RELB subunit;p52 subunit was -0.836 z-score; in assay [3], -0.977 z-score; in [4] it was -0.614 z-score.

Regarding CGGAAATTCCC, the binding signal was 4.22 z-score in the assay with RELARELA (p65 homodimer); 1.06 z-score in the assay with p50p50 homodimer; 2.53 z-score in the assay with p52p52 homodimer; 2.23 z-score in assay [1]; 2.39 z-score in assay [2]; 1.19 z-score with RELB subunit;p50 subunit. Also, the binding signal in the assay with RELB subunit;p52 subunit was determined as 2.04 z-score; in assay [3] it was 2.28 z-score; in assay [4], 2.88 z-score.

Consider GAGTTGGCCCT, for which the binding signal was -0.84 z-score in the assay with RELARELA (p65 homodimer); -1.24 z-score with p50p50 homodimer; -0.495 z-score in the assay with p52p52 homodimer; -0.546 z-score in [1]; -0.734 z-score in assay [2]; -0.243 z-score with RELB subunit;p50 subunit. Also, the figures for the binding signal (with RELB subunit;p52 subunit; in [3]; in assay [4]) were -0.397 z-score, -0.778 z-score and -0.623 z-score, respectively.

On to GAGTTATCCCT, for which the binding signal is -0.151 z-score in the assay with RELARELA (p65 homodimer); 0.156 z-score in the assay with p50p50 homodimer; 0.345 z-score with p52p52 homodimer; -0.075 z-score in [1]; 0.135 z-score in assay [2]; 0.201 z-score with RELB subunit;p50 subunit. Besides, the values for the binding signal (with RELB subunit;p52 subunit; in assay [3]; in assay [4]) were 0.304 z-score, -0.0693 z-score and -0.00956 z-score, respectively.

On to GAATTGTCCCC, for which the binding signal stood at 1.03 z-score with RELARELA (p65 homodimer); 1.37 z-score with p50p50 homodimer; 1.34 z-score with p52p52 homodimer; 1.38 z-score in [1]; 1.18 z-score in assay [2]; 1.38 z-score in the assay with RELB subunit;p50 subunit. Moreover, the results for the binding signal (with RELB subunit;p52 subunit; in assay [3]; in assay [4]) were 1.61 z-score, 1.27 z-score and 0.963 z-score, respectively.

For CAATGAATCCC, the binding signal with RELARELA (p65 homodimer) is -0.259 z-score; in the assay with p50p50 homodimer it was -0.487 z-score; in the assay with p52p52 homodimer, -0.235 z-score; in assay [1], -0.428 z-score; in assay [2], -0.353 z-score; in the assay with RELB subunit;p50 subunit it was -0.22 z-score. The values for the binding signal (with RELB subunit;p52 subunit; in [3]; in [4]) were -0.356 z-score, -0.0958 z-score and -0.345 z-score, respectively.

For CAGGTGCTCCT, the binding signal in the assay with RELARELA (p65 homodimer) is -0.953 z-score; with p50p50 homodimer, -0.0506 z-score; with p52p52 homodimer, 0.0612 z-score; in assay [1], -0.571 z-score; in assay [2] it was -0.266 z-score; with RELB subunit;p50 subunit, -0.45 z-score. The results for the binding signal (with RELB subunit;p52 subunit; in assay [3]; in assay [4]) were -0.443 z-score, -1.31 z-score and -0.565 z-score, respectively.

GAAGAAGCCCT: the binding signal with RELARELA (p65 homodimer) was -0.988 z-score; in the assay with p50p50 homodimer, -1.65 z-score; with p52p52 homodimer, -0.651 z-score; in assay [1], -0.934 z-score; in assay [2] it was -0.868 z-score; with RELB subunit;p50 subunit, -1.04 z-score. In addition, the binding signal was -0.801 z-score with RELB subunit;p52 subunit, -1.08 z-score in [3] and -0.998 z-score in assay [4].

Consider CAGGATCCCCT, for which the binding signal with RELARELA (p65 homodimer) was -0.318 z-score; with p50p50 homodimer, 1.34 z-score; with p52p52 homodimer, 1.3 z-score; in assay [1], 1.91 z-score; in assay [2] it was 1.43 z-score; with RELB subunit;p50 subunit it was 1.79 z-score. Besides, the binding signal with RELB subunit;p52 subunit stood at 1.65 z-score; in assay [3] it was 1.34 z-score; in [4], 0.975 z-score.

Turning to CAAAATGCCCT, the binding signal is 0.196 z-score in the assay with RELARELA (p65 homodimer); -0.106 z-score with p50p50 homodimer; -0.35 z-score with p52p52 homodimer; -0.0537 z-score in assay [1]; -0.15 z-score in [2]; -0.464 z-score with RELB subunit;p50 subunit. In addition, the binding signal with RELB subunit;p52 subunit was -0.38 z-score; in assay [3], -0.13 z-score; in assay [4] it was -0.0299 z-score.

As for CAGGTACCCCT, the binding signal with RELARELA (p65 homodimer) was -0.0502 z-score; with p50p50 homodimer it was 0.353 z-score; with p52p52 homodimer, 0.356 z-score; in assay [1] it was 0.304 z-score; in assay [2], 0.796 z-score; in the assay with RELB subunit;p50 subunit, 0.548 z-score. The results for the binding signal (with RELB subunit;p52 subunit; in assay [3]; in assay [4]) were 1.06 z-score, 0.193 z-score and 0.274 z-score, respectively.

Regarding CAGGGGATCCC, the binding signal in the assay with RELARELA (p65 homodimer) was 1.59 z-score; with p50p50 homodimer, 1.03 z-score; in the assay with p52p52 homodimer, 1.66 z-score; in assay [1], 1.73 z-score; in assay [2], 1.49 z-score; with RELB subunit;p50 subunit, 1.12 z-score. For the same sequence, the figures for the binding signal (in the assay with RELB subunit;p52 subunit; in [3]; in assay [4]) were 1.18 z-score, 0.893 z-score and 1.42 z-score, respectively.

AAATATGTCCT: the binding signal with RELARELA (p65 homodimer) was -0.0065 z-score; in the assay with p50p50 homodimer, -1.09 z-score; with p52p52 homodimer it was -0.534 z-score; in assay [1] it was -0.78 z-score; in [2], -0.678 z-score; in the assay with RELB subunit;p50 subunit, -0.828 z-score. Besides, the binding signal in the assay with RELB subunit;p52 subunit was -0.738 z-score; in assay [3], -0.967 z-score; in assay [4], -0.696 z-score.
